# Values joined by “and” are separate entries in the source; they are usually repeats but may differ in a detail not shown here. Equal values may be shown once. Results filed as inconclusive are left out. The source holds several records for some structures; these can differ, active in one and inactive in another. Active and inactive are the calls of the source. How the source made its calls, unless noted: active means hit-call score of the fitted dose curve at least 0.9, where 1 is the maximum; inactive means score below 0.9.
# Tests used:
# [1] = read-out: Tumor necrosis factor receptor 1 (TNFRSF1A), TNFRSF1A (gene 7132); assay: LTEA_HepaRG_TNFRSF1A: Life Technologies and Expression Analysis (LTEA) Assay for Tumor necrosis factor receptor 1 (TNFRSF1A) using HepaRG (AID 2283535); settings: mRNA level, 48 h; actives raise or lower the signal
# Outline: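 mRNA measured by qRT-PCR (TaqMan, Fluidigm arrays) against ACTB/GAPDH/POLR2A housekeepers after 48 h chemical exposure of HepaRG cells. Top concentration 100 uM, half-log 8-point series, duplicates; vehicle 0.5% DMSO, both fit directions.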
# [2] = read-out: Thyroid Hormone Responsive (THRSP), THRSP (gene 7069); assay: LTEA_HepaRG_THRSP: Life Technologies and Expression Analysis (LTEA) Assay for Thyroid Hormone Responsive (THRSP) using HepaRG (AID 2283536); settings: mRNA level, 48 h; actives raise or lower the signal
# Outline: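 Cell model: human HepaRG, approx. 100,000 cells/well, 0.5% DMSO vehicle. Exposure lasts 48 h; phenobarbital 1 mM serves as induction positive control. Gene expression is measured by qRT-PCR against three endogenous control genes.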
# [3] = read-out: Cellular tumor antigen p53 (Homo sapiens) (UniProt P04637); assay: LTEA_HepaRG_TP53: Life Technologies and Expression Analysis (LTEA) Assay for Tumor Protein P53 (TP53) using HepaRG (AID 2283537); settings: mRNA level, 48 h; actives raise or lower the signal
# Outline: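 Differentiated HepaRG cells in serum-free induction medium exposed 48 h in duplicate to 8 half-log concentrations, top 100 uM, 0.5% DMSO. TP53 mRNA by TaqMan qRT-PCR (Fluidigm), normalized to ACTB, GAPDH, POLR2A; fitted bidirectionally versus DMSO.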
# [4] = read-out: UDP glucuronosyltransferase (UGT1A1), UGT1A1 (gene 54658); assay: LTEA_HepaRG_UGT1A1: Life Technologies and Expression Analysis (LTEA) Assay for UDP glucuronosyltransferase (UGT1A1) using HepaRG (AID 2283538); settings: mRNA level, 48 h; actives raise or lower the signal
# Outline: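 HepaRG, 48 h chemical exposure (top 100 uM, half-log 8-pt, 0.5% DMSO vehicle), duplicate wells; qRT-PCR (TaqMan, Fluidigm array) for UGT1A1 mRNA, housekeeping-normalized; bidirectional curve fit vs DMSO baseline.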
# [5] = read-out: UDP glucuronosyltransferase (UGT1A6), UGT1A6 (gene 54578); assay: LTEA_HepaRG_UGT1A6: Life Technologies and Expression Analysis (LTEA) Assay for UDP glucuronosyltransferase (UGT1A6) using HepaRG (AID 2283539); settings: mRNA level, 48 h; actives raise or lower the signal
# Outline: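 Expression was quantified by TaqMan qRT-PCR on Fluidigm arrays with ACTB/GAPDH/POLR2A normalization and bidirectional fitting against 0.5% DMSO. HepaRG cells (~100,000/well) were treated in duplicate for 48 h at eight half-log concentrations up to 100 uM in serum-free induction medium.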
# [6] = read-out: X-box binding protein 1 (XBP1), XBP1 (gene 7494); assay: LTEA_HepaRG_XBP1: Life Technologies and Expression Analysis (LTEA) Assay for X-box binding protein 1 (XBP1) using HepaRG (AID 2283540); settings: mRNA level, 48 h; actives raise or lower the signal
# Outline: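 XBP1 transcript by qRT-PCR (housekeeping-normalized: ACTB, GAPDH, POLR2A) after 48 h chemical treatment of HepaRG cells, 8-point half-log series topping at 100 uM, vehicle 0.5% DMSO. Gain and loss of signal fitted relative to DMSO.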
# [7] = LTEA_HepaRG_LDH_cytotoxicity: Cytotoxicity Assessment in the Life Technologies and Expression Analysis (LTEA) Assay (AID 2283563; active means hit-call score of the fitted dose curve at least 0.9, where 1 is the maximum;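 on AC50: LDH activity released into spent culture medium as a marker of cell death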)
# Outline: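 LDH release into culture medium read after 48 h chemical treatment of HepaRG cells. Duplicate wells, eight-point half-log series topping at 100 uM, 0.5% DMSO vehicle and baseline.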
# [8] = TOX21_p53_BLA_p2_viability: Viability Assessment in the Tox21 HCT-116 p53 Agonism Beta-lactamase Assay, Phase 2 (AID 2283591; active means hit-call score of the fitted dose curve at least 0.9, where 1 is the maximum;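 further: compound exposure lasted 16 h at 37 °C; actives lower the ATP signal meaning cytotoxicity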)
# Outline: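 HCT-116 p53-bla cells (4000/well) rested 5 h at 37C, then received compounds in DMSO (217-fold dilution) for 16 h at 37C, 5% CO2. After the CCF4 read, CellTiter-Glo was added; ATP luminescence was read after 30 min at room temperature.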
# [9] = target: Cellular tumor antigen p53 (Homo sapiens) (UniProt P04637); assay: TOX21_p53_BLA_p2_ratio: Tox21 HCT-116 p53 Agonism Beta-lactamase Assay, Ratio, Phase 2 (AID 2283592; active means hit-call score of the fitted dose curve at least 0.9, where 1 is the maximum)
# Cellular tumor antigen p53 (Homo sapiens), sequence (P04637 whole entry, looked up): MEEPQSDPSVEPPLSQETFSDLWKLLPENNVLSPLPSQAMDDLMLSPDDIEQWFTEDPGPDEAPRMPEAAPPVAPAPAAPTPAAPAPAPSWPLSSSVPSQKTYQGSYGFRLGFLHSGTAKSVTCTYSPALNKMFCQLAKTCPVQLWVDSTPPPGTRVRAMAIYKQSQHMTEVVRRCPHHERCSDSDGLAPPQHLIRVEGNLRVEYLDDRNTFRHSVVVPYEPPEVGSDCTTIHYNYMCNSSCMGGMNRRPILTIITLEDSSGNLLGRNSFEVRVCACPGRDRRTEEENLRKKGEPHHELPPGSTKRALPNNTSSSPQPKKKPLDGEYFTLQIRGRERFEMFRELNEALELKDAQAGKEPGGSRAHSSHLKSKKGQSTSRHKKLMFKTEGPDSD
# Outline: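 Read-out is the blue/green (460/530 nm, 405 nm excitation) ratio after 2 h CCF4-AM loading, fitted as gain versus DMSO. Compounds, pinned at 217-fold dilution from DMSO stocks, stayed 16 h on HCT-116 beta-lactamase reporter cells seeded 5 h earlier.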
# [10] = ATG_XTT_Cytotoxicity: Cytotoxicity Assessment in the Attagene TRANS-FACTORIAL HepG2 Assay (AID 2283584; active means hit-call score of the fitted dose curve at least 0.9, where 1 is the maximum)
# Outline: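 Viability endpoint from XTT after 24 h chemical exposure of reporter-transfected human HepG2 liver cells; signal loss fitted relative to DMSO negative control.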
structure (smiles),measurement,setting,value
O=C(O)Cn1c(=O)n(Cc2ccc(Br)cc2F)c(=O)c2ccc(Cl)cc21,outcome,[1],inactive
same,AC50,[2],10.3 µM (active)
same,outcome,[3],inactive
same,AC50,[4],17.7 µM (active)
same,outcome,[5],inactive
same,outcome,[6],inactive
same,outcome,[7],inactive
same,outcome,[8],inactive
same,outcome,[9],inactive
OC12N=C(c3ccccc3)SC1Cc1cc(Cl)ccc12 (stereo unspecified),outcome,[1],inactive
same,AC50,[2],16.2 µM (active)
same,AC50,[3],26 µM (active)
same,AC50,[4],2.54 µM (active)
same,outcome,[5],inactive
same,AC50,[6],3.94 µM (active)
same,outcome,[7],inactive
same,outcome,[8],inactive
same,AC50,[9],71.5 µM (active)
CN(C[C@@H](CC[N+]12CCC(C3CCCCC3)(CC1)CC2)c1ccc(Cl)c(Cl)c1)C(=O)c1cc(C(F)(F)F)cc(C(F)(F)F)c1,outcome,[1],inactive
same,AC50,[2],4.72 µM (active)
same,outcome,[3],inactive
same,AC50,[4],6.65 µM (active)
same,AC50,[5],1.66 µM (active)
same,outcome,[6],inactive
same,AC50,[7],26.6 µM (active)
same,AC50,[8],25.9 µM (active)
same,AC50,[9],64.8 µM (active)
CC(C)(C)c1csc(-c2cc3cc(OCc4ccccc4CC(=O)O)ccc3o2)n1,AC50,[1],83.2 µM (active)
same,outcome,[2],inactive
same,AC50,[3],82.4 µM (active)
same,AC50,[4],85.5 µM (active)
same,AC50,[5],77.2 µM (active)
same,outcome,[6],inactive
same,AC50,[7],76.6 µM (active)
same,AC50,[8],25.5 µM (active)
same,AC50,[9],36.2 µM (active)
c1ccc(C[n+]2cccc3ccccc32)cc1,AC50,[1],27.3 µM (active)
same,AC50,[2],50 µM (active)
same,AC50,[3],35.7 µM (active)
same,AC50,[4],26 µM (active)
same,outcome,[5],inactive
same,outcome,[6],inactive
same,AC50,[7],34.4 µM (active)
same,outcome,[10],inactive
same,outcome,[9],inactive
CC(=O)N1CCN(c2ccc(OC[C@H]3CO[C@](Cn4ccnc4)(c4ccc(Cl)cc4Cl)O3)cc2)CC1,AC50,[1],75.9 µM (active)
same,AC50,[2],12.7 µM (active)
same,AC50,[3],90.3 µM (active)
same,AC50,[4],11.6 µM (active)
same,AC50,[5],30.8 µM (active)
same,outcome,[6],inactive
same,AC50,[7],86.9 µM (active)
same,AC50,[8],56.7 µM (active)
same,outcome,[8],inactive
same,outcome,[9],inactive
CCO[Si](CCCNC(N)=O)(OCC)OCC,outcome,[1],inactive
same,outcome,[2],inactive
same,outcome,[3],inactive
same,outcome,[4],inactive
same,outcome,[5],inactive
same,outcome,[6],inactive
same,outcome,[7],inactive
same,outcome,[8],inactive
same,outcome,[9],inactive
NCc1cccc(C2CCN(C(=O)c3ccc(C#Cc4ccccc4F)o3)CC2)c1,AC50,[1],91.9 µM (active)
same,AC50,[2],83.9 µM (active)
same,outcome,[3],inactive
same,AC50,[4],86.3 µM (active)
same,AC50,[5],93.1 µM (active)
same,outcome,[6],inactive
same,AC50,[7],81.4 µM (active)
same,AC50,[8],68.9 µM (active)
same,AC50,[9],86.2 µM (active)
CCN(Cc1cccc(S(=O)(=O)O)c1)c1ccc(C(=C2C=CC(=[N+](CC)Cc3cccc(S(=O)(=O)O)c3)C=C2)c2ccccc2S(=O)(=O)[O-])cc1,outcome,[1],inactive
same,outcome,[2],inactive
same,outcome,[3],inactive
same,outcome,[4],inactive
same,outcome,[5],inactive
same,outcome,[6],inactive
same,outcome,[7],inactive
same,AC50,[8],19.4 µM (active)
same,outcome,[9],inactive
Cc1ccc2oc(CN(Cc3ccccc3)C(=O)Nc3c(F)cc(F)cc3F)c(-c3ccc(Cl)cc3)c2c1,outcome,[1],inactive
same,outcome,[2],inactive
same,AC50,[3],44.2 µM (active)
same,outcome,[4],inactive
same,outcome,[5],inactive
same,outcome,[6],inactive
same,outcome,[7],inactive
same,outcome,[10],inactive
same,outcome,[8],inactive
same,outcome,[9],inactive
NC(=O)c1nc(-c2cccc(-c3cc(F)ccc3OCC(F)(F)C(F)(F)F)c2)n[nH]1,outcome,[1],inactive
same,outcome,[2],inactive
same,outcome,[3],inactive
same,AC50,[4],15.8 µM (active)
same,AC50,[5],50 µM (active)
same,outcome,[6],inactive
same,AC50,[7],76.1 µM (active)
same,AC50,[8],65.9 µM (active)
same,AC50,[9],79.6 µM (active)
CCN(CC)C(=O)c1cc(S(=O)(=O)Cc2ccccc2)c(N2CCC(c3ccccc3)CC2)cc1N(CC)CCN(C)C,AC50,[1],30.1 µM (active)
same,AC50,[2],6.01 µM (active)
same,AC50,[3],30.7 µM (active)
same,AC50,[4],19 µM (active)
same,AC50,[5],30 µM (active)
same,AC50,[6],28.8 µM (active)
same,AC50,[7],31.1 µM (active)
same,AC50,[8],29.4 µM (active) and 33.5 µM (active)
same,outcome,[9],inactive
Cc1cn([C@H]2C[C@H](N=[N+]=[N-])[C@@H](CO)O2)c(=O)[nH]c1=O,outcome,[1],inactive
same,outcome,[2],inactive
same,outcome,[3],inactive
same,outcome,[4],inactive
same,outcome,[5],inactive
same,outcome,[6],inactive
same,outcome,[7],inactive
same,outcome,[8],inactive
same,outcome,[9],inactive
Cc1cc(F)ccc1-c1cc(N2CC[C@@H](O)[C@H]2CO)ncc1N(C)C(=O)C(C)(C)c1cc(C(F)(F)F)cc(C(F)(F)F)c1,outcome,[1],inactive
same,AC50,[2],20.6 µM (active)
same,AC50,[3],19.9 µM (active)
same,AC50,[4],23 µM (active)
same,outcome,[5],inactive
same,outcome,[6],inactive
same,AC50,[7],30.9 µM (active)
same,AC50,[8],11 µM (active)
same,AC50,[9],21.8 µM (active)
CCCCCCCCCC(=O)O,outcome,[1],inactive
same,outcome,[2],inactive
same,outcome,[3],inactive
same,outcome,[4],inactive
same,outcome,[5],inactive
same,outcome,[6],inactive
same,outcome,[7],inactive
same,outcome,[10],inactive
same,outcome,[9],inactive
O=C(Nc1ccc(Cl)cc1)Nc1ccc(Cl)c(Cl)c1,AC50,[1],13.1 µM (active)
same,outcome,[2],inactive
same,AC50,[3],12.4 µM (active)
same,AC50,[4],14.9 µM (active)
same,AC50,[5],13.5 µM (active)
same,AC50,[6],17.2 µM (active)
same,AC50,[7],24.9 µM (active)
same,outcome,[10],inactive
same,outcome,[8],inactive
same,AC50,[9],3.12 µM (active) and 5.23 µM (active) and 3.82 µM (active)
Cc1cccc2ccccc12,outcome,[1],inactive
same,outcome,[2],inactive
same,outcome,[3],inactive
same,outcome,[4],inactive
same,outcome,[5],inactive
same,outcome,[6],inactive
same,outcome,[7],inactive
same,outcome,[10],inactive
same,outcome,[9],inactive
